# PubChem BioAssay (Tox21)
# Inconclusive results are not listed. Calls of active or inactive are those of the source. Calls come from the whole dose curve; as a rule, active = well fitted cell-killing curve with a large enough effect in the repeat runs; inconclusive = weak or mixed curves, or effect the other way; inactive = no such curve, though single readings can be large or run the other way.
# Test: qHTS assay to identify small molecule antagonists of the glucocorticoid receptor (GR) signaling pathway - cell viability counter screen (AID 720693); note: nearly all actives have a fitted effect of over 55% in size
# Details: GR-bla HeLa viability, CellTiter-Glo luminescence, 18 h, with 5 nM dexamethasone present; series mostly up to 58.5 µM; viability change, negative = cytotoxic: at the top concentration
# Text: National Center for Advancing Translational Sciences [NCATS]
# NIH Chemical Genomics Center [NCGC]
# U.S. Environmental Protection Agency [EPA]
# National Institutes of Environmental Health Sciences [NIEHS]
# National Toxicology Program [NTP]
# U.S. Food and Drug Administration [FDA]
# The Glucocorticoid receptor (GR) is one of the members of the nuclear receptor family of ligand-dependent transcription factors. GR plays a critical role in carbohydrate, protein and lipid metabolisms and programmed cell death. CellSensor GR-bla HeLa cell line (Invitrogen) contains a beta-lactamase reporter gene under the control of the glucocorticoid response element stably integrated into HeLa cells, a cervical cancer cell line that expresses glucocorticoid receptor. The activation of the reporter gene under culture conditions can be detected by fluorescence intensity. This cell line has been used to screen the Tox21 10K compound library and to identify the compounds that inhibit the GR signaling. The cytotoxicity of the Tox21 compound library against the GR-bla HeLa cell line was tested in parallel by measuring the cell viability using CellTiter-Glo assay in the same wells.
# Tox21 Assay Protocol Summary:
# The GR-bla HeLa cells were dispensed at 1500 cells/5 ul/well in 1536-well black wall/clear bottom plates using a Multidrop Combi (ThermoFisher Scientific, Waltham, MA) dispenser. After the assay plates were incubated at a 37 C/5% CO2 incubator for 4 hours, 23 nL of compounds dissolved in DMSO, positive controls or DMSO only was transferred to the assay plate by a pintool station (Kalypsys, San Diego, CA), followed by addition of 1 uL of dexamethasone (5 nM, final concentration in the well). The plates were incubated at 37 C for 18 hours. After 1 uL of LiveBLAzerTM B/G FRET substrate was added using a Flying Reagent Dispenser (Aurora Discovery, San Diego, CA), the plates were incubated at room temperature (RT) for 2 hours, and fluorescence intensity was measured by an Envision plate reader (PerkinElmer, Shelton, CT). After measurement of bla assay, 3 ul CellTiter-Glo (Promega, Madison, WI) was added to measure the cytotoxicity and the plates were then incubated at RT for 30 min. The luminescence was measured using a ViewLux (Perkin Elmer) plate reader.
# % is set by controls: 0 for no effect and ±100 for the full control effect; potency is the fitted concentration of half-maximal effect.
SMILES,"viability change, negative = cytotoxic",Potency
Clc1ccc(C(Cl)(Cl)Cl)cc1Cl,5.49% (inactive),
COc1cnc(OC)n2nc(NS(=O)(=O)c3c(OCC(F)F)cccc3C(F)(F)F)nc12,-7.78% (inactive),
CC(Cc1ccc2c(c1)OCO2)NO (stereo not given),-0.597% [at 78.9 µM] (inactive),
CC(=O)[O-].CC(=O)[O-].[Co+2],5.96% (inactive),
CNC(=O)Oc1cc(C)cc(C(C)C)c1,-11.6% (inactive),
CCCCC/C=C\C/C=C\C/C=C\C/C=C\CCCC(=O)NCC(=O)O,-8.97% [at 7.04 µM] (inactive),
Cc1ccn2nc(S(=O)(=O)Nc3c(F)cccc3F)nc2n1,-0.648% (inactive),
N#CSCc1ccccc1,-2.83% [at 78.9 µM] (inactive),
Fc1ccc(C(OCCN2CCN(CCCc3ccccc3)CC2)c2ccc(F)cc2)cc1,,21.3 µM (active)
Cc1ccc2cc3c(ccc4ccccc43)c3c2c1CC3,-10.3% (inactive),
CCOP(=S)(OCC)SC(CCl)N1C(=O)c2ccccc2C1=O (stereo not given),-3.2% (inactive),
CCC[CH2][Sn]([CH2]CCC)([CH2]CCC)[O][Sn]([CH2]CCC)([CH2]CCC)[CH2]CCC,,1.35 µM (active)
Cc1ccccc1OP(=O)(Oc1ccccc1C)Oc1ccccc1C,-18.7% [at 78.9 µM] (inactive),
CC(=O)[O-].CC(=O)[O-].O.O.O.[Pb+2],30.1% (inactive),
Oc1cc(Cl)cc(Cl)c1,-10.9% [at 78.9 µM] (inactive),
CC(O)C(=O)[O][Hg][c]1ccccc1 (stereo not given),,0.549 µM (active)
ClSC(Cl)(Cl)Cl,20.2% (inactive),
CNC(=O)O/N=C(\C)C(C)S(C)(=O)=O (stereo not given),-6.26% [at 765 µM] (inactive),
ClCBr,25.8% [at 78.9 µM] (inactive),
c1cc[n+]2c(c1)-c1cccc[n+]1CC2,-28.3% (inactive),

SMILES,"viability change, negative = cytotoxic",Potency
O=[N+]([O-])c1cc(C(F)(F)F)c(Cl)c([N+](=O)[O-])c1Nc1ncc(C(F)(F)F)cc1Cl,,21.9 µM (active)
C=CCOC(=O)c1ccccc1N,-0.953% [at 78.9 µM] (inactive),
O=C(N[C@@H]1N=C(c2ccccc2F)c2cccc3c2N(CC3)C1=O)c1cc2ccccc2[nH]1,0.652% (inactive),
N#CCCl,0.799% [at 78.9 µM] (inactive),
Cc1cccc(Cc2cnc[nH]2)c1C,-5.14% (inactive),
CCO/N=C(\CC)C1=C(O)CC(c2c(C)cc(C)cc2C)CC1=O (stereo not given),29% (inactive),
ClC1(Cl)C2(Cl)C3(Cl)C4(Cl)C(Cl)(Cl)C5(Cl)C3(Cl)C1(Cl)C5(Cl)C24Cl (stereo not given),-4.77% (inactive),
COP(=S)(OC)Oc1nc(Cl)c(Cl)cc1Cl,10.2% (inactive),
CCN(CC)C(=O)N[C@@H]1C=C2c3cccc4[nH]cc(c34)C[C@@H]2N(C)C1,-7.29% (inactive),
CN(C)c1ccc(N)cc1,-15.5% (inactive),
BrCC(Br)(Br)Br,-2.02% [at 78.9 µM] (inactive),
C=CC(=O)[O][Sn]([CH2]CCC)([CH2]CCC)[CH2]CCC,,1.55 µM (active)
CCOP(=S)(OCC)Oc1cc(C)nc(N(CC)CC)n1,-7.83% (inactive),
CCCCCCC[CH2][Sn]([Cl])([Cl])[CH2]CCCCCCC,,54.9 µM (active)
Clc1ccc(C2(Cn3cncn3)OCCO2)c(Cl)c1,,inactive
CCN(CC)C(=S)S,,inactive
CC1CN1 (stereo not given),5.6% (inactive),
COP(=O)(OC)Oc1ccc([N+](=O)[O-])cc1,-0.0779% (inactive),
CC(=O)C(Cl)C(=O)N(C)C (stereo not given),0.558% (inactive),
CN(C)C(=S)SSC(=S)N(C)C,,inactive
